# Most compounds without a hit are left out; they make up all but 20% or so of the library.
# Shiga toxin inh = A qHTS for Small Molecule Inhibitors of Shiga Toxin; inhibition, % at 38.7 µM; Vero cells, Shiga toxin protein synthesis inhibition reporter; 290,000 tested, 9.2% active; in the data active means inhibition mostly above about 28%, no sharp cut-off; inactive means mostly below about 43%; further: 0% is about no effect
# CHX counter = Cycloheximide Counterscreen for Small Molecule Inhibitors of Shiga Toxin; cell reporter, cycloheximide protein synthesis inhibition counterscreen; max response, %; 300,000 tested, 12% active; AID 2314, 2010; in the data active means max response mostly above about 13%, no sharp cut-off; inactive means mostly below about 14%; further: read at 38.3 µM for the half of the compounds with a filed dose; 0% is about no effect
# Pf growth 96h = Primary qHTS for delayed death inhibitors of the malarial parasite plastid, 96 hour incubation; P. falciparum luciferase reporter growth, 96 h; Potency, µM (doses to about 28.7 µM), for inactives: top-dose activity change, negative = inhibition, usual class: inhibitors; 320,000 tested, 6.9% active; AID 504834, 2011; further: potency means the concentration at half of the fitted maximal effect; on the % scale 0 is the no-effect control and ±100 the full control effect
#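 P. falciparum expressing integrated firefly luciferase, in erythrocytes at 2% hematocrit, 0.05% parasitemia, incubated with compounds 96 h at 37 C, 5% CO2. Growth inhibition read as loss of luminescence; two-generation exposure targets delayed-death apicoplast inhibitors.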
# Pf growth 48h = Primary qHTS for delayed death inhibitors of the malarial parasite plastid, 48 hour incubation | AID 504832, 2011 | Potency, µM (series often up to 28.7 µM), without a hit: top-dose activity change, negative = inhibition, most hits filed as inhibitors | P. falciparum luciferase growth in erythrocytes, 48 h | 310,000 tested, 5.9% active; further: potency means the concentration at half of the fitted maximal effect; on the % scale 0 is the no-effect control and ±100 the full control effect
#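 In quantitative HTS format, infected erythrocytes bearing luciferase-reporter parasites were treated for a single generation at 37 C. Luminescence after adding detection reagent served as the growth measure.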
# HCMV antiviral = qHTS Assay for inhibitors of the human cytomegalovirus (HCMV); activity change, negative = inhibition, % at 57.5 µM; 410,000 tested, 4.5% active; HFF cells, HCMV-luciferase reporter, 72 h; hits give low values; in the data active means activity change below about -60%; inconclusive means no clear call, values can overlap the other calls; inactive means above about -39%; further: on the % scale 0 is the no-effect control and ±100 the full control effect
#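 Compounds were evaluated in HFFs infected with an HCMV luciferase reporter virus (MOI 1 PFU/cell). Luciferase in lysates collected 72 h post infection served as the replication measure.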
# The depositor's hits bear a star; ? = inconclusive; · = no result shown. Unless noted, the call rests on the fitted dose curve; in most records, active means well fitted inhibition curve with a large enough effect; inconclusive means small, poorly fitted or top-dose-only effect, or another doubt; inactive means no such curve, though single readings can be large or run the other way.
SMILES,Shiga toxin inh,CHX counter,Pf growth 96h,Pf growth 48h,HCMV antiviral
COc1ccccc1CC(=O)N(Cc1ccccc1)c1cccc(C)c1,7.3,0.9,?,?,-22.4
CCOc1ccc(C(=O)NC(=S)Nc2ncccc2C)cc1[N+](=O)[O-],32.6*,24.7*,0.0%,21.8%,45.2
CCOC(=O)c1c(C)[nH]c(C)c1S(=O)(=O)N1CCC(C(=O)N2CCN(c3cc(C)ccc3C)CC2)CC1,·,·,·,·,-14.2
Cc1ncsc1C(=O)N1CCCC(C(=O)c2ccc3ccccc3c2)C1 (centres undefined),-3.2,-1.8,-28.5%,-13.7%,-37.8
COc1cccc(/C=C/C(=O)Nc2cc(S(=O)(=O)N3CCOCC3)ccc2OC)c1,·,·,30.8%,-13.7%,-9.5
Cc1ccc(C(=O)N2CCc3ccccc32)cc1NC(=O)c1ccco1,-2.4,4.5,?,?,17.6
CCOC(=O)CCCCCC(=O)Nc1ccc2c(c1)C(=O)N([C@H](C)CO)C[C@@H](C)[C@@H](CN(C)C(=O)CCC(F)(F)F)OCCCC[C@H](C)O2,·,·,·,·,69.2
Cc1nnc(SCc2nc3ccccc3s2)n1-c1ccccc1,87.4*,29.9*,?,49.8%,63.3
O=C(NCCN1CCOCC1)c1cc(-c2ccco2)on1,30.9*,10.7,101.1%,38.7%,16.3
CCc1ccc(OCc2cnc(Cl)s2)cc1,77.7,27.5*,52.3%,17.0%,?
CCC(=O)N1CCN(c2ccccc2NC(=O)c2ccc(-c3cccc([N+](=O)[O-])c3)o2)CC1,-10.5,9.6,4.5%,8.28µM*,47.9
Cc1ccc(C(=O)NCCc2ccncc2)cc1,42.0*,27.4*,131.7%,125.2%,14.9
CCC(C)NC(=O)C1CCN(S(=O)(=O)c2cc([N+](=O)[O-])ccc2Cl)CC1 (centres undefined),-6.1,1.0,15.1%,-0.9%,?
COc1ccccc1CC1(C)NC(=O)N(CC(=O)N2CC(C)OC(C)C2)C1=O (centres undefined),-6.7,10.4,0.522µM*,6.3%,47.9
CC(=O)c1csc(Nc2ccccc2Cl)n1,68.2*,33.3*,186.2%,98.8%,110.7
COc1ccc2c(c1)C(CC(C)=O)N(c1ccc(-c3cccs3)cc1)C(c1ccsc1)=C2 (centres undefined),·,·,·,·,-90.3*
COc1ccccc1N1C(N)=NC(N)=NC12CCCCC2,-2.7,-2.1,13.1µM*,?,?
C/C(=N/NC(=O)CN(c1ccccc1)S(=O)(=O)c1ccccc1)c1ccccc1O,4.9,-1.0,?,?,-98.1*
CC(C)N1C(=O)NC(=O)C2(Cc3cc([N+](=O)[O-])ccc3N(C)C2c2ccccc2)C1=O (centres undefined),-12.1,-2.9,11.7µM*,?,21.2
N#Cc1ccccc1-c1ccccc1C(=O)N1CCCCC1,-8.1,-1.3,-5.9%,-20.4%,25.7
COc1ccc([N+](=O)[O-])cc1N(CC(O)CN(CC(C)C)CC(C)C)S(=O)(=O)c1ccccc1 (centres undefined),11.3,-2.8,?,9.28µM*,75.9
COc1ccc(NC(=O)C2CCC(C(C)(C)C)CC2)cc1S(=O)(=O)N1CCCCC1 (centres undefined),0.0,-1.4,3.8%,5.6%,-85.9*
COc1cc(/C=C(/C#N)C(=O)Nc2ccccc2)c(Br)cc1OCc1ccc(C(=O)O)cc1,10.7,7.2,11.3%,0.3%,26.9
O=C(CCCC(=O)N1CCc2ccccc21)N1CCc2ccccc21,-11.4,-1.9,66.6%,-7.8%,41.0
CC(=O)Nc1ccc(S(=O)(=O)Nc2nc3ccccc3nc2Nc2ccc3ccccc3c2)cc1,2.0,-5.2,?,9.1%,26.4
SMILES,Shiga toxin inh,CHX counter,Pf growth 96h,Pf growth 48h,HCMV antiviral
CCN1CCCc2cc(CN(CCN3CCOCC3)C(=S)Nc3ccccc3OC)ccc21,-5.7,-5.5,?,?,0.0
O=C(Cc1n[nH]c(=O)[nH]c1=O)N/N=C/c1ccccc1O,11.0,1.3,31.9%,1.47µM*,-4.5
Cc1cc(OCc2nc(-c3ccc(NC(=O)c4cccnc4)cc3)no2)ccc1Cl,10.2,-0.1,?,?,-22.6
COc1cc(OC)c2c(C)c(Cl)c(=O)oc2c1,-7.0,7.5,10.4µM*,31.7%,40.0
CN1OC[C@@H]2CN(C(=S)NCCc3ccccc3)[C@H](c3ccccc3Br)C[C@@H]21,·,·,·,·,-2.4
Cc1cnc(C(=O)OCc2ccc(C#N)cc2)cn1,-2.8,-6.2,42.1%,9.2%,-14.6
O=C(CNC(=O)C12CC3CC(CC(C3)C1)C2)N1CCCC(C(F)(F)F)C1 (centres undefined),·,·,·,·,-19.8
O=C(NCc1ccco1)C(=O)c1c[nH]c2ccccc12,54.0*,31.0*,25.4%,19.0%,-4.3
COc1ccc2nc(NC(=O)C3CC(=O)N(c4ccc5c(c4)OCCO5)C3)sc2c1 (centres undefined),·,·,?,?,-20.1
COc1cc2c(c(OC)c1OC)-c1ccc(O)cc1[C@@H](NC(C)=O)CC2,·,·,67.2%,?,-78.4*
O=C(OCCn1c(=S)sc2ccccc21)c1ccccc1,·,·,·,·,-34.8
CC1(C)CC(=O)C2=C(C1)N=C1c3ccccc3C(=O)C1C2c1ccc(Cl)cc1 (centres undefined),-8.2,-2.2,?,?,-71.1*
O=C(COC(=O)C1CC(O)CN1S(=O)(=O)c1ccc(Cl)cc1)c1ccccc1 (centres undefined),-11.3,6.5,49.3%,14.3%,-13.5
Cc1ccc(-c2ccc(=O)n(CC(=O)NCCN3CCCCC3C)n2)cc1 (centres undefined),-16.2,-5.8,·,20.5%,-18.4
COc1ccccc1CN(C)C(=O)CSCC(=O)Nc1ccccc1F,·,·,·,·,-28.6
CN1CCN(C(=S)Nc2ccc([N+](=O)[O-])cc2)CC1,1.4,5.8,-4.5%,36.0%,-16.9
O=C(CSc1nccn1Cc1ccco1)Nc1ccccc1F,18.3,29.9*,52.6%,32.5%,13.1
CCOC(=O)N1CCC(=NNC(=O)COc2cccc(C)c2)CC1,-6.7,-6.0,?,-16.4%,41.8
C/C(=N\Nc1cccc2cccnc12)c1ccc(N)cc1,119.4*,36.3*,41.3%,144.3%,33.6
C/C(=C/C(=O)O)C(=O)Nc1cccc(C(F)(F)F)c1,34.3,-2.9,29.0%,2.0%,-17.7
CCOC(=O)c1c(NC(=O)COC)sc2c1CCCC2,15.9,-1.6,·,-2.1%,-2.2
COc1ccc([C@H]2C[C@H](O)[C@@H](n3cc(C4CC4)nn3)CN2C(=O)c2cccs2)cc1,·,·,·,·,-3.2
CCC1CCCCN1CCCNC(=O)Cn1nc(-c2ccc(C)cc2)ccc1=O (centres undefined),-8.8,-1.0,8.9%,-7.3%,-70.9*
CCOC(=O)c1c(NC(=S)N2CCN(C)CC2)sc2c1CCN(C(=O)OCC)C2,-15.8,-5.1,11.7µM*,13.1µM*,-98.8*
CCCN(CCC)CC(O)Cn1cc(/C=C/C(=O)c2ccc(OCC)cc2)c2ccccc21 (centres undefined),·,·,·,·,-105.9*
COc1ccc(NC(=O)CN(C)C(=O)c2cc3c(s2)CCC(C)C3)cc1 (centres undefined),18.7,14.4*,-7.9%,-13.7%,22.3
CCNS(=O)(=O)c1ccc2c(c1)n(C)c(=O)n2C,-7.7,-3.5,·,-5.0%,63.5
COCc1cc(=O)n2[nH]c(-c3ccc(C)cc3)cc2n1,71.7*,37.2*,30.4%,·,71.4
